Test results from PubChem BioAssay (Tox21).
Results filed as inconclusive are left out. Activity calls are given as the source filed them. Unless noted, the call rests on the fitted dose curve.

Legend:
[1] = Nuclear factor erythroid 2-related factor 2/antioxidant responsive element (Nrf2/ARE) small molecule agonists: qHTS cell viability counter screen in human keratinocytes (AID 1919968; active means well fitted curve in the direction sought with a large enough effect in the repeat runs; an effect the other way counts as inactive or inconclusive; further: nearly all actives have a fitted effect of over 55% in size)
Procedure, shortened: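 Viability counter-screen: KeratinoSens reporter cells, DMSO-delivered compounds, 23 h at 37 C, CellTiter-Fluor fluorescence.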

[2] = Nuclear factor erythroid 2-related factor 2/antioxidant responsive element (Nrf2/ARE) small molecule agonists: luciferase reporter gene qHTS assay in human keratinocytes (AID 1919969); further: nearly all actives have a fitted effect of over 35% in size
[3] = target: Gonadotropin-releasing hormone receptor (Homo sapiens) (UniProt P30968); experiment: Human gonadotropin-releasing hormone receptor (GnRHR) small molecule agonists, calcium flux assay in GnRHR-HEK293 cells (AID 1920063); further: nearly all actives have a fitted effect of over 35% in size
Sequence of Gonadotropin-releasing hormone receptor (Homo sapiens) (P30968 whole entry, looked up): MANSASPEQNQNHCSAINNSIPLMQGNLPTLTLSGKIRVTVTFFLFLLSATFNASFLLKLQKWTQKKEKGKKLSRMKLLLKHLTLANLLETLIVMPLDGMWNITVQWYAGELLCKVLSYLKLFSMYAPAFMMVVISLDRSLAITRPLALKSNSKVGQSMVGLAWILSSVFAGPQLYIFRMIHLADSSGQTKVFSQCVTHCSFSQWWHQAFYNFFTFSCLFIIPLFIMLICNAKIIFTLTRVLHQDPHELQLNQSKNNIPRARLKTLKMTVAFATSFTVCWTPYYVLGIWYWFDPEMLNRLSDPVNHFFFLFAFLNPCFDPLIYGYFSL
Procedure, shortened: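 Tox21-format agonist screen using human GnRHR-expressing HEK293 cells and a fluorescent calcium dye; kinetic 3-min fluorescence reading after compound addition, 15-point concentration series run in triplicate.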

[4] = target: KiSS-1 receptor (Homo sapiens) (UniProt Q969F8); experiment: Human kisspeptin (KISS1R) small molecule agonists, calcium flux assay in KISS1R-HEK293 cells (AID 1920064; active means well fitted curve in the direction sought with a large enough effect in the repeat runs; an effect the other way counts as inactive or inconclusive)
Sequence of KiSS-1 receptor (Homo sapiens) (Q969F8 whole entry, looked up): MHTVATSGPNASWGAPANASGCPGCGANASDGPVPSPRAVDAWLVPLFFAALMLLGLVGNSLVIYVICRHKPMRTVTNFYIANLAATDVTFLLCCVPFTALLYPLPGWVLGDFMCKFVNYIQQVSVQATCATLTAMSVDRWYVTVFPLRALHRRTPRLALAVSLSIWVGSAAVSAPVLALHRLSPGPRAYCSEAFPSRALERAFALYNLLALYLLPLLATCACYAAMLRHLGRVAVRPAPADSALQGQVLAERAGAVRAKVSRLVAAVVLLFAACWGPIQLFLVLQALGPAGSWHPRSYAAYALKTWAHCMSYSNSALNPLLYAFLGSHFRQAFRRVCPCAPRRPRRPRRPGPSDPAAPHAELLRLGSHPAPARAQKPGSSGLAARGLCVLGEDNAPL
Procedure, shortened: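 Intracellular calcium mobilization in KISS1R-HEK293 cells was recorded by fluorescence (Ex/Em 480/540) for 3 min following compound addition to cells pre-loaded 1 h with calcium dye.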

[5] = G protein-coupled receptor (GPCR) small molecule agonists, calcium flux assay: HEK293 wild type cell line counter screen (AID 1920065)
Procedure, shortened: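 In this agonist-mode screen, ATP is the positive control and DMSO the vehicle. Cells grow 18 h before a 1 h dye incubation at 37 C; signal is taken at Ex/Em 480/540 over 3 min.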

[6] = p53 small molecule agonists, cell-based qHTS assay with human liver microsomes: qHTS cell viability counter screen (AID 1963579); further: nearly all actives have a fitted effect of over 45% in size
Procedure, shortened: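 Cytotoxicity counter screen: p53RE-bla, 4,000 cells/well; 5 h settle, 37 C/5% CO2; cpd + HLM 0.5 mg/mL + NADPH 0.5 mg/mL (final); 16 h, 37 C; CellTiter-Glo, 30 min RT, luminescence.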

[7] = p53 small molecule agonists, cell-based qHTS assay: qHTS cell viability counter screen (AID 1963581); further: nearly all actives have a fitted effect of over 45% in size
Procedure, shortened: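 Compounds are pinned onto HCT-116 p53RE-bla cells and left 16 h at 37 C. Following the reporter FRET read, ATP is quantified by CellTiter-Glo luminescence after 30 min at room temperature.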

[8] = target: 5-hydroxytryptamine receptor 2A (Homo sapiens) (UniProt P28223); experiment: 5-hydroxytryptamine receptor 2A (HTR2A) small molecule antagonists, cell-based qHTS assay (AID 1963586); further: nearly all actives have a fitted effect of over 45% in size
Sequence of 5-hydroxytryptamine receptor 2A (Homo sapiens) (P28223 whole entry, looked up): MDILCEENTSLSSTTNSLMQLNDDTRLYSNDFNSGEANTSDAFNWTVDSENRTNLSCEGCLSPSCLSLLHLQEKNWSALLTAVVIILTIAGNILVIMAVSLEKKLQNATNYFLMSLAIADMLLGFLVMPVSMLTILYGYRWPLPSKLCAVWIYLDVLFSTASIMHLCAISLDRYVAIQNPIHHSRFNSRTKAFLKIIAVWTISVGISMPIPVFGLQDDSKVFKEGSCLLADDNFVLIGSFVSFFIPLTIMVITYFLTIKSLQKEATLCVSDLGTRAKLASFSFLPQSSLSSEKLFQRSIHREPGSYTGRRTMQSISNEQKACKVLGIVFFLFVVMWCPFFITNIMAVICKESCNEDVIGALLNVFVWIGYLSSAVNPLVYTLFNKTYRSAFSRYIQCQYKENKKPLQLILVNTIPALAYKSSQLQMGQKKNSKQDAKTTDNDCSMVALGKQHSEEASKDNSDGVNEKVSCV
Procedure, shortened: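 Antagonist-mode intracellular calcium assay: DOI (4 nM) added after 5 min compound pre-incubation at room temperature to dye-loaded HTR2A-CHO cells. Fluorescence followed for 3 min, sampled every second.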

[9] = target: 5-hydroxytryptamine receptor 2A (Homo sapiens) (UniProt P28223); experiment: 5-hydroxytryptamine receptor 2A (HTR2A) small molecule agonists, cell-based qHTS assay (AID 1963587); further: nearly all actives have a fitted effect of over 30% in size
Procedure, shortened: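 Kinetic calcium-flux fluorescence (2 min, 1 sec intervals) after compound addition in agonist mode. HTR2A-CHO cells were cultured 18 h, then dye-loaded 1 h at 37 C.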

[10] = target: Muscarinic acetylcholine receptor M1 (Homo sapiens) (UniProt P11229); experiment: Cholinergic receptor muscarinic 1 (CHRM1) small molecule antagonists, cell-based qHTS assay (AID 1963588); further: nearly all actives have a fitted effect of over 40% in size
Sequence of Muscarinic acetylcholine receptor M1 (Homo sapiens) (P11229 whole entry, looked up): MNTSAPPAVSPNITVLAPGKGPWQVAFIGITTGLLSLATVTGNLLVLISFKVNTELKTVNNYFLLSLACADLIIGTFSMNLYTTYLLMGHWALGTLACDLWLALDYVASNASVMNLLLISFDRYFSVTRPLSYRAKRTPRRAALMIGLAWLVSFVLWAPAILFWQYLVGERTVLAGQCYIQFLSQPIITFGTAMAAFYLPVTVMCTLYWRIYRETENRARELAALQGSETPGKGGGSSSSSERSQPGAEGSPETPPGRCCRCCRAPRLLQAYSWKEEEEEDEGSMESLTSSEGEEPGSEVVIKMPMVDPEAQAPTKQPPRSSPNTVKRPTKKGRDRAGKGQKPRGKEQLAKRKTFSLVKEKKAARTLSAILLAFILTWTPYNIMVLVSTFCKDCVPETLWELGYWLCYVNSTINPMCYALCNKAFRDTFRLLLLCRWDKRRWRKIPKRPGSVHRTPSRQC
Procedure, shortened: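 CHRM1-CHO calcium-flux assay, antagonist mode. Cells were seeded 18 h, dye-loaded 1 h at 37 C and given compound for 5 min at RT, then acetylcholine was added at 50nM. FDSS fluorescence was read 3 min; 15 concentrations, three runs.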

[11] = target: Muscarinic acetylcholine receptor M1 (Homo sapiens) (UniProt P11229); experiment: Cholinergic receptor muscarinic 1 (CHRM1) small molecule agonists, cell-based qHTS assay (AID 1963589); further: nearly all actives have a fitted effect of over 35% in size
Procedure, shortened: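 Stable CHRM1-CHO cells (human receptor) were incubated 18 h, dye-loaded for 1 h at 37 C and exposed to test compounds for agonist activity, with calcium-dependent fluorescence followed kinetically.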

[12] = cAMP Responsive Elements (CRE) small molecule agonists, cell-based qHTS assay (AID 1963590)
Procedure, shortened: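 FRET-based beta-lactamase readout (LiveBLAzer B/G, 2 h RT) quantified CRE activation in HEK 293T CRE-bla cells after 3 h treatment with DMSO-dissolved compounds.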

[13] = target: Beta-2 adrenergic receptor (Homo sapiens) (UniProt P07550); experiment: Adrenergic beta2 receptor (ADRB2) small molecule antagonists, cell-based qHTS assay (AID 1963592); further: series mostly up to about 92 µM; nearly all actives have a fitted effect of over 50% in size
Sequence of Beta-2 adrenergic receptor (Homo sapiens) (P07550 whole entry, looked up): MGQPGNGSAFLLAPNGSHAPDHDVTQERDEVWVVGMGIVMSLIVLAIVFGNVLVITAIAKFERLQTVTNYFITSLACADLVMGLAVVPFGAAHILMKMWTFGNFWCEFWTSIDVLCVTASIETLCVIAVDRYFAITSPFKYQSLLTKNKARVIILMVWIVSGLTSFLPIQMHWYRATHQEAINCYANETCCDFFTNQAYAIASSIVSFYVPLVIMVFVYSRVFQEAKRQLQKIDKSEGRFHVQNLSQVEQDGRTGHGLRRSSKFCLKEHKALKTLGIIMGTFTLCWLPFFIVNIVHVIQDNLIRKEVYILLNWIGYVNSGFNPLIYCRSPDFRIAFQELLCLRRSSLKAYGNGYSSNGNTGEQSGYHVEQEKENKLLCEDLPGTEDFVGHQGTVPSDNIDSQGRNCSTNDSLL
Procedure, shortened: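 Cells (CHO, stable ADRB2 overexpression) incubated 18-20hr at 37C; compounds added from DMSO; agonist mix (1nM isoproterenol, 100uM IBMX, 25uM Ro-20-1724) added; 0.5hr RT; d2-cAMP and anti-cAMP-cryptate added; 1hr RT; 665/615 nm read.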

[14] = target: D(2) dopamine receptor (Homo sapiens) (UniProt P14416); experiment: Dopamine D2 receptor (DRD2) small molecule agonists, cell-based qHTS assay (AID 1963594); further: nearly all actives have a fitted effect of over 35% in size
Sequence of D(2) dopamine receptor (Homo sapiens) (P14416 whole entry, looked up): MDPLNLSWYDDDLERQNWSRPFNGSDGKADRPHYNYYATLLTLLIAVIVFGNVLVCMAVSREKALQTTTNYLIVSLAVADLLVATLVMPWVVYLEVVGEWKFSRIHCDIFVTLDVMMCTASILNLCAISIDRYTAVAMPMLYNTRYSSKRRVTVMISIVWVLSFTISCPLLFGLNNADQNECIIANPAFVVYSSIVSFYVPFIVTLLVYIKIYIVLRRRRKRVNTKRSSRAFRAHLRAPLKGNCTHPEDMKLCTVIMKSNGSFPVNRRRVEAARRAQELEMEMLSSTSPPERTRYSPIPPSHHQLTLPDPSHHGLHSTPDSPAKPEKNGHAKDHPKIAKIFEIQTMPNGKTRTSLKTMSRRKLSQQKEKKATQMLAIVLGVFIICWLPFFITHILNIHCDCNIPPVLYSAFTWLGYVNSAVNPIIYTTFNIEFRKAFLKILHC
Procedure, shortened: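 cAMP accumulation in DRD2-HEK293 cells measured by HTRF after 1 h detection; compounds added 10 min before NKH477 (200nM […]) forskolin-analogue stimulation, 30 min at room temperature, with Ro20-1724 present at 0.1 mM final.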

[15] = target: D(2) dopamine receptor (Homo sapiens) (UniProt P14416); experiment: Dopamine D2 receptor (DRD2) small molecule antagonists, cell-based qHTS assay (AID 1963595; active means well fitted inhibition curve with a large enough effect in the signal ratio in the repeat runs, with a control signal flat; the % refers to the signal ratio)
Procedure, shortened: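 Stable D2 receptor HEK293 line, 24 h after seeding. Compound preincubated 10 min, then quinpirole (12 nM) with forskolin analogue NKH477 (200 nM), 30 min, room temperature. Detection by time-resolved FRET of cAMP.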

[16] = cAMP Responsive Elements (CRE) small molecule antagonists, cell-based qHTS assay (AID 1963591; active means well fitted inhibition curve with a large enough effect in the signal ratio in the repeat runs, not every such curve was filed as active; the % refers to the signal ratio)
Procedure, shortened: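 qHTS in CRE-bla HEK 293T cells: compound in DMSO, then 0.25 uM NKH477 (final), 3 h at 37 °C/5% CO2; beta-lactamase FRET read-out after 2 h substrate incubation.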

[17] = target: Beta-2 adrenergic receptor (Homo sapiens) (UniProt P07550); experiment: Adrenergic beta2 receptor (ADRB2) small molecule agonists, cell-based qHTS assay (AID 1963593);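 further: CHO cells stably overexpressing human ADRB2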
Procedure, shortened: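 CHO cells stably over-expressing ADRB2 were plated overnight at 37C, then dosed with compounds plus a stimulation mix containing 100uM IBMX and 25uM Ro-20-1724 for 0.5hr at room temperature. cAMP was measured by HTRF competition, 1hr.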

[18] = p53 small molecule agonists, cell-based qHTS assay (AID 1963582; active means well fitted activation curve with a large enough effect in the signal ratio in the repeat runs, not every such curve was filed as active; the % refers to the signal ratio)
Procedure, shortened: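 Agonist activity was scored from beta-lactamase FRET fluorescence in p53RE-bla cells treated 16 h at 37 C with compounds in DMSO, substrate incubation being 2 h at room temperature.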

[19] = p53 small molecule agonists, cell-based qHTS assay with rat liver microsomes: qHTS cell viability counter screen (AID 1963580); further: nearly all actives have a fitted effect of over 45% in size
Procedure, shortened: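 HCT-116 p53RE-bla, 4,000 cells/well, 5 h pre-incubation; cpd + rat liver microsomes 0.5 mg/mL + NADPH 0.5 mg/mL (final); 16 h, 37 C; CellTiter-Glo, 30 min RT; luminescence.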
On the % scale 0 is the no-effect control and ±100 the full control effect.

O=C1CCC(=O)N1Cl
inactive: Potency [1] | Potency [2] | Potency [3] | Potency [4] | Potency [5] | Potency [6] | Potency [7] | Potency [8] | Potency [9] | Potency [10] | Potency [11] | Potency [12] | Potency [13] | Potency [14] | Potency [15]

COc1ccc(OC)c(Cl)c1
inactive: Potency [1] | Potency [2] | Potency [3] | Potency [4] | Potency [5] | Potency [6] | Potency [7] | Potency [8] | Potency [9] | Potency [10] | Potency [11] | Potency [12] | Potency [16] | Potency [13] | Potency [17] | Potency [14] | Potency [15]

CC(=O)N(CC(O)CO)c1c(I)c(C(=O)NCCO)c(I)c(C(=O)NCC(O)CO)c1I (stereo not drawn)
inactive: Potency [1] | Potency [2] | Potency [3] | Potency [4] | Potency [5] | Potency [6] | Potency [7] | Potency [8] | Potency [9] | Potency [10] | Potency [11] | Potency [16] | Potency [13] | Potency [17] | Potency [14] | Potency [15]

c1cc2ccc3ccc4ccc5cccc6c(c1)c2c3c4c56
inactive: activity change, negative = cytotoxicity [1] 3.98% [at 3.27 µM] | activity, positive = activation [2] 4.07% [at 3.27 µM] | activity change [3] 0.532% [at 2.04 µM, hits give high values] | activation [4] 0.0535% [at 2.72 µM] | activation [5] -0.291% [at 2.04 µM] | activity change, negative = cytotoxicity [6] -1.32% [at 2.33 µM] | activity change, negative = cytotoxicity [7] 2.26% [at 2.33 µM] | activation [18] 5.49% [at 2.33 µM] | activity, negative = inhibition [8] 1.93% [at 2.12 µM] | activation [9] 13.2% [at 2.65 µM] | activity, negative = inhibition [10] 5.84% [at 2.17 µM] | activation [12] 6.38% [at 3.27 µM] | activity change, negative = inhibition [16] 7.84% [at 3.27 µM] | activity change, negative = inhibition [13] 4.76% [at 3.27 µM] | activation [14] -0.0755% [at 3.27 µM] | activity change, negative = inhibition [15] -0.594% [at 3.28 µM]

CC(=O)N[C@@H](CCC(=O)O)C(=O)O
inactive: Potency [1] | Potency [2] | Potency [3] | Potency [4] | Potency [5] | Potency [6] | Potency [7] | Potency [8] | Potency [9] | Potency [10] | Potency [11] | Potency [12] | Potency [16] | Potency [13] | Potency [14] | Potency [15]

CCCCCCCCCCCCCC(=O)OC
inactive: Potency [1] | Potency [2] | Potency [3] | Potency [4] | Potency [5] | Potency [6] | Potency [7] | Potency [8] | Potency [9] | Potency [10] | Potency [11] | Potency [12] | Potency [16] | Potency [13]

O=C=NCC1CCCC(CN=C=O)C1 (stereo not drawn)
inactive: Potency [1] | Potency [2] | Potency [3] | Potency [4] | Potency [5] | Potency [6] | Potency [19] | Potency [9] | Potency [11] | Potency [12] | Potency [16] | Potency [13] | Potency [14] | Potency [15]

CC(=O)OCC(=O)NCCCOc1cccc(CN2CCCCC2)c1
inactive: Potency [1] | Potency [2] | Potency [3] | Potency [4] | Potency [5] | Potency [6] | Potency [7] | Potency [8] | Potency [9] | Potency [10] | Potency [11] | Potency [12] | Potency [16] | Potency [13] | Potency [15]
